Results from PubChem BioAssay AID1259343 (VanderVen Lab, College of Veterinary Medicine, Cornell …, 2017).
Hit rate of the full screen: of about 6,200 compounds, about 2,900 (47%) were called active. No stated cut-off is given here; in the data, active means inhibition above about 50%; inactive means the rest. So high a share suggests a set chosen from earlier hits. This is one part of the list.

Experiment: Mycobacterium tuberculosis growth inhibition, primary screen (AID 1259343)
Details: inhibition: at 10 µM, active compounds read high; outcome: 10 uM
With `O=C(c1cc(COc2cccc(C(F)(F)F)c2)on1)N1CCC(c2ccncc2)CC1` the inhibition was 64.9% (active).
With `CCOCCCNC(=O)NC(=O)CSc1nnc(Nc2ccc(C)cc2)s1` the inhibition was 83% (active).
With `Oc1c(C(c2ccncc2)N2CCOCC2)cc(Cl)c2cccnc12` (stereo unspecified) the inhibition was 101% (active).
In the case of `Fc1ccccc1-c1nc(-c2ccc(Br)o2)no1`, the inhibition is reported as 28.8% (inactive).
In the case of `COc1c(Cl)cc(C(=O)NCC(c2cccc(F)c2)N(C)C)cc1Cl` (stereo unspecified), the inhibition is reported as -3.98% (inactive).
In the case of `C(=Cc1ccccc1)CSc1nnc(-c2c[nH]c3ccccc23)o1`, the inhibition is reported as 19.9% (inactive).
In the case of `Cc1noc(CN(C)C(=O)c2cc(C(C)C)no2)n1`, the inhibition is reported as -37.1% (inactive).
In the case of `CC(c1ccccc1)N1CCN(c2ccc([N+](=O)[O-])cc2)CC1` (stereo unspecified), the inhibition is reported as 56.5% (active).
With `N#Cc1cccc(CSc2n[nH]c(=O)n2C2CC2)c1` the inhibition was 3.74% (inactive).
In the case of `Fc1ccccc1CSc1ncnc2c1nnn2Cc1ccccc1F`, the inhibition is reported as 94.8% (active).
With `c1ccc2sc(CSc3ncnc4sccc34)nc2c1` the inhibition was 35% (inactive).
In the case of `N#CC(C(=S)Nc1ccccc1)=C1NN=C2CCCCCN21`, the inhibition is reported as 41.7% (inactive).
For `CCOC(=O)c1sc2nc(C)nc(NCC(C)C)c2c1C`, the inhibition was -22.6% (inactive).
In the case of `N#CC1(NC(=O)COc2ccc(C(=O)c3ccc(F)cc3)cc2)CCCCC1`, the inhibition is reported as 99.2% (active).
With `O=c1c(C2OCC3(CO2)CC2C=CC3C2)coc2ccccc12` (stereo unspecified) the inhibition was 35.6% (inactive).
For `COc1cccc(Oc2ccc3c(C4CC4)noc3n2)c1`, the inhibition was 93% (active).
In the case of `C=CCn1c(=S)[nH]c2sc3c(c2c1=O)CCC(C)C3` (stereo unspecified), the inhibition is reported as 8.34% (inactive).
With `C=CCSc1nnc(COc2ccccc2)o1` the inhibition was 95.2% (active).
In the case of `O=C(c1ccc(-c2ccc(O)cc2)nc1)N1CCC(CCc2ccccc2)CC1`, the inhibition is reported as 83.7% (active).
With `CCC(C)(C)C1CCC(=NNc2ccc([N+](=O)[O-])cc2)CC1` (stereo unspecified) the inhibition was 74.3% (active).
For `Fc1cccc(-c2nc3c(NCc4ccccc4)nccc3[nH]2)c1`, the inhibition was 58.3% (active).
In the case of `C=CCN(C(=O)c1cccc(OC)c1)c1nc2ccccc2s1`, the inhibition is reported as -37.8% (inactive).
With `Clc1ccc(C=Nc2ccc3c(c2)OCO3)cc1` the inhibition was 82.9% (active).
With `O=C(Nc1sc2c(c1C(=O)O)CCCC2)c1cccnc1` the inhibition was 70.5% (active).
For `CCCCCCCCCCCCCCCCCCN(C)C`, the inhibition was 98.2% (active).
For `O=C(Cc1csc(NC(=O)NC2CCCCC2)n1)Nc1ccc(Oc2ccccc2)cc1`, the inhibition was -2.63% (inactive).
